Assay outcomes as filed in PubChem.
Sampled rows, rich in hits. Any-hit rate of the full collection: about 2.3%.
Mm-Cpn inhibitor – M. maripaludis TRiC chaperonin inhibition; purified Mm-Cpn ATPase, ADP Transcreener TR-FRET; Potency, µM (titrated, usually from 76.9 µM), without a hit: top-dose activity, negative = inhibition, actives largely listed as inhibitors; 0.031% of 330,000 active; note: potency is the fitted concentration of half-maximal effect; % is set by controls: 0 for no effect and ±100 for the full control effect; nearly all actives have a fitted effect of over 80% in size
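Reaction buffer contained 30 mM Tris pH 7.4, 100 mM KCl, 5 mM MgCl2 and 1 mM DTT. Mm-CPN (25 nM final) hydrolysed 10 uM ATP over 30 min at 37°C; ADP was read by HTRF.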
FUS yeast rescue – FUS proteinopathy suppression in yeast; Potency, µM (titrated, usually from 76.6 µM), most hits filed as activators; S. cerevisiae FUS-expressing, growth rescue, OD600, 24 h; 0.24% of 390,000 active;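 note: potency is the fitted concentration of half-maximal effect; plate controls were DMSO vehicle for no effect and reference control for full effect; nearly all actives have a fitted effect of over 55% in size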
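Compound concentration series was pinned onto galactose-induced FUS-expressing yeast seeded at OD 0.005. Plates sat 24hr at 30C; absorbance at 600 nm gave growth. DMSO served as background control.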
CCT modulator – modulators of cytosolic chaperonin (CCT/TRiC) activity | purified chaperonin ATPase assay, HTRF ADP detection, 30 min | activity change, % (concentration not given with the values), hits read low | 0.3% of 360,000 active | AID 651819; in the data active = activity change below about -30%; note: % is set by controls: 0 for no effect and ±100 for the full control effect
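First, chaperonin was dispensed at 40 nM or 20 nM final depending on batch activity. Next, compounds were pinned at 76 uM and ATP added at 10 uM. After 30 min at 37 °C, ADP detection reagents ran 30 min at ambient temperature.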
TDP43 rescue – inhibitors of TDP-43 toxicity in yeast; TDP-43 expressing yeast growth rescue, BacTiter-Glo, 24 h; Potency, µM (series often up to 46.1 µM), for inactives: top-dose growth rescue (activation), most hits filed as activators; 1.8% of 410,000 active; AID 652104; note: potency is the fitted concentration of half-maximal effect; % of control where 0% means no effect; nearly all actives have a fitted effect of over 50% in size
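Growth rescue of TDP-43-toxic yeast measured as ATP luminescence (BacTiter-Glo). Cells grown to mid-log in raffinose, induced in galactose at OD600=0.02, exposed to compound 24 hr at 30 deg C.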
aSyn rescue – alpha-synuclein toxicity inhibition in yeast | Yeast expressing alpha-synuclein, growth rescue, BacTiter-Glo, 24 h | Potency, µM (highest dose often 46.1 µM), for inactives: at the highest dose growth rescue (activation), most hits filed as activators | 0.14% of 370,000 active | AID 652106; note: potency is the fitted concentration of half-maximal effect; % of control where 0% means no effect; nearly all actives have a fitted effect of over 65% in size
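Screening used galactose-induced yeast with toxic alpha-synuclein levels, exposed to compound for 24 hr at 30 deg C. Cell growth, read with BacTiter-Glo luminescence, gave the measured signal.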
Abeta yeast res – restores growth of yeast expressing A-beta42 peptide; yeast expressing A-beta42, growth rescue, OD600, 48 h; response scale: 0% DMSO, 100% iron-clioquinol control; Potency, µM (highest dose often 46.1 µM), actives largely listed as activators; 0.063% of 410,000 active; note: potency is the fitted concentration of half-maximal effect; nearly all actives have a fitted effect of over 55% in size
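Yeast A-beta toxicity model in growth medium with pinned compounds, 48 h at 30 C; growth read as absorbance at 600 nm. Normalized to FeCl3/clioquinol equimolar mix (positive) and DMSO (negative).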
* marks the source's active call; other numbers are inactive results; i = inactive; ? = inconclusive; . = no result shown; ! = repeats disagree; [ ] = dose if it differs, or a comment. Unless noted, calls come from the whole dose curve; as a rule, active = well fitted curve in the direction sought with a large enough effect; inconclusive = small, poorly fitted or top-dose-only effect, or another doubt; inactive = no such curve, though single readings can be large; an effect the other way counts as inactive or inconclusive.

SMILES	Mm-Cpn inhibitor	FUS yeast rescue	CCT modulator	TDP43 rescue	aSyn rescue	Abeta yeast res
Cc1ccc(S(=O)(=O)N2CCOCC2)cc1NC(=O)COC(=O)CCc1c[nH]c2ccccc12	0%	.	-3	-6%	-3%	i
CN(N)c1nc(-c2ccccc2)cc(-c2ccccc2)n1	1%	i	-5	11µM*	-4%	i
Cc1ccc(C)c(OCCn2nnc3ccccc32)c1	2%	i	-2	?	16%	i
CCCn1c(N2CCC(Cc3ccccc3)CC2)nc2c1c(=O)[nH]c(=O)n2C	-1%	i	-1	22µM*	17%	i
CCOC(=O)CCCNC(=O)OC1CC2CC1[C@H]1CCCCN1[C@H]2C (stereo not given in full)	.	i	.	.	.	.
Cc1nc2c(O)c3c(c(O)c2nc1C)C1C=CC3CC1	.	.	-2	13µM*	8%	i
CCCN1C(=O)C(O)(CC(=O)c2ccc(CC)cc2)c2ccccc21 (stereo not given)	.	i	.	15%	.	i
Cc1ccc(C(=O)NCCNc2ccc([N+](=O)[O-])cc2C(F)(F)F)cc1	-1%	i	1	9%	-1%	i
COc1ccc(C(=O)O/N=C(\C)c2ccccc2)cc1	1%	i	1	-12%	-30%	i
O=C(O)Cc1ccc2sc(-c3ccccc3)nc2c1	-12%	.	-3	3.2µM*	-27%	i
CCCNC(=O)N1CC[C@H]2[C@@H]1c1cc(-c3ccc(F)cc3)ccc1N(C)[C@H]2CO	.	i	.	.	.	.
Fc1ccc(CSc2nnc(-c3ccccn3)o2)cc1	3%	i	-1	13µM*	-2%	i
CCOc1cc(CNc2ccc(O)cc2)ccc1OCc1ccc(Cl)cc1	.	i	.	35µM*	.	i
O=C(COC(=O)COc1ccc(Cl)cc1Br)NC1CCCCCC1	1%	i	1	14%	7%	i
O=C(/C=C\c1ccccc1OC(=O)c1ccccc1F)c1cc2ccccc2o1	-15%	i	1	13µM*	17%	i
Clc1ccccc1-c1nn2c(-c3ccncc3)nnc2s1	1%	i	0	16%	-14%	i
CCN(CC)C(=O)CSc1nc2cc3c(cc2c(=O)n1Cc1ccco1)OCO3	1%	i	-34*	-25%	1%	i
C/C=C/C=C/C(=O)N1CC[C@]23c4ccccc4N[C@H]4N(C)c5cccc6c5[C@]42CCN([C@H]6C2OC2(C)C)[C@H]13 (stereo not given in full)	1%	16µM*	0	12%	8%	?
COc1ccc(NC(=O)CN2C(=O)C(c3ccc(C)cc3)=NC23CCCCCC3)cc1Cl	.	i	.	19%	.	i
O=C(CN1CCN(Cc2ccccc2Cl)CC1)N/N=C\c1ccccc1F	.	i	.	.	.	.
Cc1cc(C(=O)CSc2cccc[n+]2[O-])c(C)n1-c1ccc(Br)cc1	0%	.	.	.	.	.
CCCCNS(=O)(=O)/C=C/c1ccccc1CCNC(=O)OC(C)(C)C	.	i	.	.	.	.
Cc1c(Cl)cccc1Nc1nc(N)nc(CSc2nc3ccccc3s2)n1	1%	?	1	16µM*	-13%	i
COc1ccccc1-c1nn2c(C3COc4ccccc4O3)nnc2s1 (stereo not given)	-19%	i	1	10µM*	.	i
Nc1ccc(/C=C/c2nc3ccccc3s2)cc1	.	.	.	.	13µM*	.
SMILES	Mm-Cpn inhibitor	FUS yeast rescue	CCT modulator	TDP43 rescue	aSyn rescue	Abeta yeast res
CCOc1[nH]c(/N=C/c2ccc(OC)cc2)c(C#N)c1C#N	.	.	.	.	-39%	.
Clc1ccc(-c2nnc(CSc3nnc(-c4cccs4)n3Cc3ccccc3)o2)cc1	0%	?	-2	18µM*	?	i
COC(=O)[C@]12CCCCC=C1N(CCc1ccc(OC)c(OC)c1)C(=O)[C@H](CC(=O)NCc1cccc(C(F)(F)F)c1)C2	.	4.5µM*	.	1%	3%	i
CCCCC#Cc1nc(NC)c2ncn([C@@H]3O[C@H](CO)[C@@H](O)[C@H]3O)c2n1	.	.	.	.	5%	.
O=C(Nc1cccn(Cc2c(Cl)cccc2Cl)c1=O)c1ccccc1Cl	-2%	i	1	4µM*	-11%	i
CCCCCc1cccc2[nH]cc(-c3ccccc3)c12	.	i	.	.	.	.
O=C(NNc1nc2cc3c(cc2s1)OCCO3)c1ccc(F)cc1	1%	i	-1	10µM*	0%	?
O=C(Cn1c(-c2cccs2)cc2cc(Cl)ccc21)NCc1ccccc1	.	i	.	3%	.	i
CCCCc1ccc(NC(=O)C(C)CC)cc1 (stereo not given)	2%	i	-1	11µM*	-13%	i
Cc1cccc(N2CCN(Cc3nnc(-c4ccccc4C)o3)CC2C)c1 (stereo not given)	.	i	.	19%	.	i
CCCOC(=O)c1cccc(Nc2nc(-c3cccnc3)nc3ccccc23)c1	-7%	i	0	22µM*	10%	i
COCCCNC(=S)N1CCN(c2nc(-c3ccccc3)cs2)CC1	1%	i	-1	35µM*	-5%	?
Fc1ccc2nc(Nc3ccccc3)sc2c1	-3%	i	-2	16µM*	-11%	?
COc1cc(C(=O)N2CCN(c3cccc(C)c3C)CC2)cc(OC)c1OC	-1%	i	-1	22µM*	-4%	i
COc1cc2cc(CNc3ccccc3)c(=O)n(CC(=O)Nc3ccccc3)c2cc1OC	.	?	.	12%	.	i
Nc1ccc(-c2nnc(-c3ccc(N)cc3)o2)cc1	-7%	i	-12	-10%	-3%	i
O=C(c1ccc(N2CCCC2=O)cc1)N1CCN(c2ccccc2Cl)CC1	0%	i	-1	16µM*	5%[1.84 µM]	i
COc1ccc(Cn2ccc3ccc(-c4ccc5ccn(Cc6ccc(C#N)cc6)c5c4)cc32)cc1	.	i	.	.	.	.
CC(C)(C)C1CCc2nc(NC(=O)Cc3cn4ccsc4n3)sc2C1 (stereo not given)	-1%	?	-1	16µM*	9%	i
CC1CCc2nc(NC(=O)Cc3cccs3)sc2C1 (stereo not given)	-8%	i	-11	28µM*	16%	i
C[C@@H]1CN([C@H](C)CO)C(=O)c2cc(NC(=O)Nc3ccc(C(F)(F)F)cc3)ccc2O[C@H]1CN(C)S(=O)(=O)c1ccc(Cl)cc1	1%	i	-5	11%	2%	i
COc1ccc(OCC(=O)N2CCC(c3nc4ccccc4s3)CC2)cc1	.	i	.	?	.	i
Cc1cccc(NS(=O)(=O)c2ccc3[nH]c4c(c3c2)CCCCCC4)c1	.	?	.	?	.	i
